Test results reported in the supplement of paper PMC10849652.
The full data set covers some 8,800 targets. This sample favours those with a hit. About 0.5% of all pairs of compound and target were hits. Values without a mark were called inactive.

Columns and labels:
Experiment in all cases: log2 fold change, soluble protein after heating vs DMSO (PISA); higher = thermal stabilisation; K562 lysate, 10 uM; active = over 0.2 and 3.5 SD of the protein, either way, in both replicates (recomputed)
[1] = compound: C=CC(=O)N1CCC[C@@H](n2nc(-c3ccc(Oc4ccccc4)cc3)c3c(N)ncnc32)C1 [ibrutinib]
Procedure, shortened: (§1)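 Values give the log-two fold change in thermal stability against solvent controls, from duplicates. Crude K562 extract at 1 mg/mL protein, made by dounce homogenisation in PBS pH 7.4 with 1 mM MgCl2, was treated with 10 μM compound for 30 min. After 3 min heating across 48°C-58°C, aliquots were pooled, adjusted to 0.5% NP-40 at 4°C and centrifuged at 21,000xg for 90 min. The supernatant was measured by TMTpro 16plex LC-MS/MS with channel sums equalised.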

[2] = compound: CC(=O)c1cnc2ccc(-c3cc(Cl)c(O)c(Cl)c3)nc2c1N[C@H]1CC[C@H](CN(C)C)CC1
Procedure, shortened: as §1

[3] = compound: CC(C)(C)Cn1c(N)nc2ccc(-c3[nH]c(C(C)(C)C)nc3-c3ccc(F)cc3)nc21 [ralimetinib]
Procedure, shortened: as §1

[4] = compound: CC(C)(O)CC(=O)NCCn1ccc2ncnc(Nc3ccc(Oc4cccc(C(F)(F)F)c4)c(Cl)c3)c21
Procedure, shortened: as §1

[5] = compound: CC(C)C1=C2N=C(C=C(N2N=C1)NCC3=CC=CC=C3)NCCCCCCN
Procedure, shortened: as §1

[6] = compound: CC1=C(C(CC(=O)N1)C2=CC=C(C=C2)C(F)(F)F)C(=O)NC3=C(C=C4C(=C3)C=NN4)F
Procedure, shortened: as §1

[7] = compound: CC1=C(C2=C(C=C1)C(=O)C3=CC=CC=C3N2CCCN)C
Procedure, shortened: as §1

[8] = compound: CC1=C(C=C(C=C1)NC(=O)C2=CC(=CC=C2)C(C)(C)C#N)NC3=CC4=C(C=C3)N=CN(C4=O)C
Procedure, shortened: as §1

[9] = compound: CC1=C(C=C(C=C1)NC(=O)C2=CC(=CC=C2)N(C)C)NC(=O)C3=CC=C(C=C3)O
Procedure, shortened: as §1

[10] = compound: CC1=CC=C(C=C1)SC2=C3C=C(SC3=CN=C2)C(=O)N
Procedure, shortened: as §1

[11] = compound: CCCS(=O)(=O)Nc1ccc(F)c(C(=O)c2c[nH]c3ncc(-c4ccc(Cl)cc4)cc23)c1F [vemurafenib]
Procedure, shortened: as §1

[12] = compound: CCCS(=O)(=O)Nc1ccc(F)c(C(=O)c2c[nH]c3ncc(Cl)cc23)c1F
Procedure, shortened: as §1

[13] = compound: CCN(CCCOc1ccc2c(Nc3cc(CC(=O)Nc4cccc(F)c4)[nH]n3)ncnc2c1)CCOP(=O)(O)O [barasertib]
Procedure, shortened: as §1

[14] = compound: CC[C@@H]1C(=O)N(C)c2cnc(Nc3ccc(C(=O)NC4CCN(C)CC4)cc3OC)nc2N1C1CCCC1
Procedure, shortened: as §1

[15] = compound: CC[C@@H]1C(=O)N(C)c2cnc(Nc3ccc(C(=O)N[C@H]4CC[C@H](N5CCN(CC6CC6)CC5)CC4)cc3OC)nc2N1C(C)C [volasertib]
Procedure, shortened: as §1

[16] = compound: CCn1c(C(=O)N(C2CC2)C2CC2)cc2c3c(ncn3C)c(Nc3cc(C)n(C)n3)nc21
Procedure, shortened: as §1

[17] = compound: CCn1cc(-c2ccnc3[nH]c(-c4cccc(CN(C)C)c4)cc23)c(-c2ccc(NC(=O)N(C)C)cc2)n1
Procedure, shortened: as §1

[18] = compound: CN1CCC(CNc2ccc3ncc(-c4cccc(OC(F)(F)F)c4)n3n2)CC1
Procedure, shortened: as §1

[19] = compound: CN1CCN(CCOc2cc(OC3CCOCC3)c3c(Nc4c(Cl)ccc5c4OCO5)ncnc3c2)CC1 [saracatinib]
Procedure, shortened: as §1

[20] = compound: CN1CCN(c2nc(C3=C(c4c[nH]c5ccccc45)C(=O)NC3=O)c3ccccc3n2)CC1 [sotrastaurin]
Procedure, shortened: as §1

EEF1AKMT4 (UniProt P0DPD7)
log2 fold change [1]: 0.023
log2 fold change [2]: -0.012
log2 fold change [3]: -0.003
log2 fold change [4]: -0.053
log2 fold change [5]: 0.003
log2 fold change [6]: -0.006
log2 fold change [7]: -0.055
log2 fold change [8]: -0.029
log2 fold change [9]: -0.029
log2 fold change [10]: 0.069
log2 fold change [11]: 0.135
log2 fold change [12]: 0.008
log2 fold change [13]: 0.126
log2 fold change [14]: -0.025
log2 fold change [15]: -0.072
log2 fold change [16]: -0.035
log2 fold change [17]: -0.129
log2 fold change [18]: 0.052
log2 fold change [19]: -0.033
log2 fold change [20]: -0.004

EMC7 (UniProt Q9NPA0)
Sequence of UniProt Q9NPA0 (Q9NPA0 whole entry, looked up): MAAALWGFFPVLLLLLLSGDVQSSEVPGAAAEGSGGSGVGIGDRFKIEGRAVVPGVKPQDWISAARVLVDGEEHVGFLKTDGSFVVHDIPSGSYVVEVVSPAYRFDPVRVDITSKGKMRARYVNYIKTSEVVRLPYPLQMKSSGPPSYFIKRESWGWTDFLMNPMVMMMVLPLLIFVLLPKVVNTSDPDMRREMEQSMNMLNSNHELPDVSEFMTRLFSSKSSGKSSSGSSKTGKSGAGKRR
log2 fold change [1]: -0.033
log2 fold change [2]: -0.001
log2 fold change [3]: 0.008
log2 fold change [4]: -0.003
log2 fold change [5]: 0.013
log2 fold change [6]: -0.012
log2 fold change [7]: 0.024
log2 fold change [8]: 0.015
log2 fold change [9]: -0.006
log2 fold change [10]: -0.032
log2 fold change [11]: 0.034
log2 fold change [12]: 0.004
log2 fold change [13]: -0.006
log2 fold change [14]: 0.034
log2 fold change [15]: 0
log2 fold change [16]: -0.023
log2 fold change [17]: -0.37 (active)
log2 fold change [18]: 0.125
log2 fold change [19]: 0.005
log2 fold change [20]: 0.026

ECI2 (UniProt O75521)
Sequence of UniProt O75521 (O75521 whole entry, looked up): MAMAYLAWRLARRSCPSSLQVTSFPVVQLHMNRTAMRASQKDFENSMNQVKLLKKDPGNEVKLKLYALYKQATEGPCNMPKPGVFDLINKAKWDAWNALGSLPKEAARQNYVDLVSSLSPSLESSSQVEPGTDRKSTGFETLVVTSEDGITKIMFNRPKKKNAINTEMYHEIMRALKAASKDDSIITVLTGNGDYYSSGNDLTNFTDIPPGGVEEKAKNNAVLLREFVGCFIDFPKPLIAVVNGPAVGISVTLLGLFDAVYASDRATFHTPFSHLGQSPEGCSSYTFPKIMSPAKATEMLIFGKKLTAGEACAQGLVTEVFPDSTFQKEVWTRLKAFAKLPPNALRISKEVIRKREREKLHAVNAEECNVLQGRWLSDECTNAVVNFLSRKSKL
log2 fold change [1]: 0.01
log2 fold change [2]: -0.027
log2 fold change [3]: -0.033
log2 fold change [4]: -0.049
log2 fold change [5]: -0.015
log2 fold change [6]: -0.013
log2 fold change [7]: -0.008
log2 fold change [8]: 0.013
log2 fold change [9]: 0.007
log2 fold change [10]: 0
log2 fold change [11]: 0.071
log2 fold change [12]: 0.013
log2 fold change [13]: 0.007
log2 fold change [14]: 0.059
log2 fold change [15]: -0.013
log2 fold change [16]: 0.004
log2 fold change [17]: -0.021
log2 fold change [18]: -0.017
log2 fold change [19]: -0.003
log2 fold change [20]: -0.045

FCHO1 (UniProt O14526)
Sequence of UniProt O14526 (O14526 whole entry, looked up): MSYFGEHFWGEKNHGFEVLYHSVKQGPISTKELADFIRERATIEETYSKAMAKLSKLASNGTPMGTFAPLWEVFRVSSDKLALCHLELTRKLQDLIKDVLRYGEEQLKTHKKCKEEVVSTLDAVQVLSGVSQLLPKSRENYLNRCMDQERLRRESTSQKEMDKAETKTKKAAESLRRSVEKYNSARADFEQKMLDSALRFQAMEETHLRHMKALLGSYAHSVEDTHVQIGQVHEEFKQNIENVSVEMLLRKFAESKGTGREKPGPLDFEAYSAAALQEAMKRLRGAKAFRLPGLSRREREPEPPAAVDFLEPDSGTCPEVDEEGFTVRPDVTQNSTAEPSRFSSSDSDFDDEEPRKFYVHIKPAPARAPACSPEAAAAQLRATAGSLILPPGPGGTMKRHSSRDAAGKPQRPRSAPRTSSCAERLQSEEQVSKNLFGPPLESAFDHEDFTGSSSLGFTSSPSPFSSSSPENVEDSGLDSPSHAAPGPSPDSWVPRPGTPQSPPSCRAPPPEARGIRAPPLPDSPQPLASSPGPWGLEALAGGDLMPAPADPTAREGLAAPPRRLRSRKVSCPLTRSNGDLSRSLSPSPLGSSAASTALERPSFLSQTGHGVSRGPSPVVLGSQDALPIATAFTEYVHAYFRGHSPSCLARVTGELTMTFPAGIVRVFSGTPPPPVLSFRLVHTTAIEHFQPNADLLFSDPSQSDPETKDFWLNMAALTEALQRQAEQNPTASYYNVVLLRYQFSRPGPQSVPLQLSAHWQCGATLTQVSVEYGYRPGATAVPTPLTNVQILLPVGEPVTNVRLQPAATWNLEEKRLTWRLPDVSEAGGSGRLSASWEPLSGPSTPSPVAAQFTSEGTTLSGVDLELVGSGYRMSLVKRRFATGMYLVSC
log2 fold change [1]: -0.053
log2 fold change [2]: 0.022
log2 fold change [3]: 0.018
log2 fold change [4]: 0.014
log2 fold change [5]: 0.013
log2 fold change [6]: 0.031
log2 fold change [7]: 0.018
log2 fold change [8]: 0.002
log2 fold change [9]: 0.004
log2 fold change [10]: 0.041
log2 fold change [11]: 0.023
log2 fold change [12]: 0.033
log2 fold change [13]: 0.02
log2 fold change [14]: 0.023
log2 fold change [15]: -0.062
log2 fold change [16]: -0.026
log2 fold change [17]: -0.053
log2 fold change [18]: -0.004
log2 fold change [19]: 0.006
log2 fold change [20]: -0.015

GCN1 (UniProt Q92616)
Sequence of UniProt Q92616 (Q92616 whole entry, looked up): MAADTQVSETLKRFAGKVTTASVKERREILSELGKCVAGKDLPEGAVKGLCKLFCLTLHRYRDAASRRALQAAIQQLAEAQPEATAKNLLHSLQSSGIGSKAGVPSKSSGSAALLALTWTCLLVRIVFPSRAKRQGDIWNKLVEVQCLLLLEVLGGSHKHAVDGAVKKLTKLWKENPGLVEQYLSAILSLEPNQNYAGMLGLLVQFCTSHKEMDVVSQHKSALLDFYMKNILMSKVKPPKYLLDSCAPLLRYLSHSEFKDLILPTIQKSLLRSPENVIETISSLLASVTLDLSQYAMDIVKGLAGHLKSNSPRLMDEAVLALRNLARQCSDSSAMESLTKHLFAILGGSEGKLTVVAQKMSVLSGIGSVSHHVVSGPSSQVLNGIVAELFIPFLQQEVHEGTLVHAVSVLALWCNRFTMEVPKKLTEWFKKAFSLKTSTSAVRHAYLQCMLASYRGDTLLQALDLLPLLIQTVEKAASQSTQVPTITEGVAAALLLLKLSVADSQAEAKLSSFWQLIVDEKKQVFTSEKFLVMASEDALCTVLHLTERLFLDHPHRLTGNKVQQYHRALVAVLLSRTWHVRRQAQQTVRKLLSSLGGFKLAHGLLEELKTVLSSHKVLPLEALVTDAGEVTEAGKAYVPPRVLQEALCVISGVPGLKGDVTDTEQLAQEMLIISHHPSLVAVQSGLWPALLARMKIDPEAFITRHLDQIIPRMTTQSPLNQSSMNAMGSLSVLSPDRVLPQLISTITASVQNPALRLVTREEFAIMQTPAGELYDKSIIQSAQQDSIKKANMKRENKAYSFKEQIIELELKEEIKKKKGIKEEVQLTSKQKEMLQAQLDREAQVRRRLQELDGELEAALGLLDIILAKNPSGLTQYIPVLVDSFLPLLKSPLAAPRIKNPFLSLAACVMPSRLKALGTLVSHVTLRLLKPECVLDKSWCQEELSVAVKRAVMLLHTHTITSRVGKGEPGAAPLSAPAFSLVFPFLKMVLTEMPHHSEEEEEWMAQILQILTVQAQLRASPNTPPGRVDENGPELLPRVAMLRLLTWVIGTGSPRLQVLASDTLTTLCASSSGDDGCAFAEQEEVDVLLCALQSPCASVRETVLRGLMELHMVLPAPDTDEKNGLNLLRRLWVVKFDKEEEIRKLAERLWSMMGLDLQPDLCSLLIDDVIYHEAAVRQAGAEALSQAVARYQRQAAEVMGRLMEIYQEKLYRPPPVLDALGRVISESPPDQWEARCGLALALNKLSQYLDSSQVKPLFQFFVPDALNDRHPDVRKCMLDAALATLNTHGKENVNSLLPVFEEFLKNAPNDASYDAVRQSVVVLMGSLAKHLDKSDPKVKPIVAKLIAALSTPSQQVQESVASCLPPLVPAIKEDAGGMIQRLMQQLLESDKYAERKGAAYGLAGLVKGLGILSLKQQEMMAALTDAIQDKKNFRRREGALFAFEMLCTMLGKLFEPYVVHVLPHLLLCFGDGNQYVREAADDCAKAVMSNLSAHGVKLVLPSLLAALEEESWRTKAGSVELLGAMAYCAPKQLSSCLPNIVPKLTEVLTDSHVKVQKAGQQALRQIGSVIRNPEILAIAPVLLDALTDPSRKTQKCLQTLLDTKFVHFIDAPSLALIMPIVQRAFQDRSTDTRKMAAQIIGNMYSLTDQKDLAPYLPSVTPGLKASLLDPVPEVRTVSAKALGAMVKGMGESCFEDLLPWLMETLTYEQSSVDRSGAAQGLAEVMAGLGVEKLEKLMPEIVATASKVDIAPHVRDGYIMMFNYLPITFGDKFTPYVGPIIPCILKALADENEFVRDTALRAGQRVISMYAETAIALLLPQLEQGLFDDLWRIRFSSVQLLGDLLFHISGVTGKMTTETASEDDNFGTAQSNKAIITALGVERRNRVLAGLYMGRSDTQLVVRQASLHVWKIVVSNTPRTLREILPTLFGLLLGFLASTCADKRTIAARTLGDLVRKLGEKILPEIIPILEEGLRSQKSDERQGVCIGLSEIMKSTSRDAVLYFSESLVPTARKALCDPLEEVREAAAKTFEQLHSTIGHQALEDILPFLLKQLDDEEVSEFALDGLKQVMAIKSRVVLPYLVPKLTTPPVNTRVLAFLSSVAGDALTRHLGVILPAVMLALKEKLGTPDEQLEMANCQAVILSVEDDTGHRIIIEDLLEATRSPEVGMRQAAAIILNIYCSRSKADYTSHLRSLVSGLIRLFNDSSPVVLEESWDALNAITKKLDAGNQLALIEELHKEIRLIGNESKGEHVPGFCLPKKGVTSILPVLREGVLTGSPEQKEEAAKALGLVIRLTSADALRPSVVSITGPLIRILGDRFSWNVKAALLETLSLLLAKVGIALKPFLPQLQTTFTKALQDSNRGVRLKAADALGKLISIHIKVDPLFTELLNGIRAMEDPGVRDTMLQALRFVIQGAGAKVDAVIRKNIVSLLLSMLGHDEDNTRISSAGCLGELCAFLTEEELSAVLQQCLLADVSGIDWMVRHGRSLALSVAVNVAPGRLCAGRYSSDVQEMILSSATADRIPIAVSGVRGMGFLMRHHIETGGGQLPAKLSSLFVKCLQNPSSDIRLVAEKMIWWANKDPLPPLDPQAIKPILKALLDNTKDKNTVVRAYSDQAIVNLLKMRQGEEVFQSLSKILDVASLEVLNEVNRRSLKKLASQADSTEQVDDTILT
log2 fold change [1]: 0.016
log2 fold change [2]: 0.008
log2 fold change [3]: 0.064
log2 fold change [4]: 0.028
log2 fold change [5]: -0.031
log2 fold change [6]: -0.016
log2 fold change [7]: -0.01
log2 fold change [8]: 0.008
log2 fold change [9]: 0.075
log2 fold change [10]: 0.026
log2 fold change [11]: 0.025
log2 fold change [12]: 0.004
log2 fold change [13]: 0.061
log2 fold change [14]: -0.107
log2 fold change [15]: -0.084
log2 fold change [16]: 0.082
log2 fold change [17]: -0.05
log2 fold change [18]: -0.07
log2 fold change [19]: 0.015
log2 fold change [20]: -0.006

ESYT2 (UniProt H7BXI1)
log2 fold change [1]: 0.035
log2 fold change [2]: -0.022
log2 fold change [3]: 0.003
log2 fold change [4]: -0.039
log2 fold change [5]: -0.04
log2 fold change [6]: 0.046
log2 fold change [7]: 0.05
log2 fold change [8]: 0.015
log2 fold change [9]: -0.025
log2 fold change [10]: -0.044
log2 fold change [11]: -0.047
log2 fold change [12]: -0.044
log2 fold change [13]: 0.046
log2 fold change [14]: -0.065
log2 fold change [15]: -0.036
log2 fold change [16]: -0.009
log2 fold change [17]: 0.037
log2 fold change [18]: -0.068
log2 fold change [19]: 0.033
log2 fold change [20]: -0.003

ELAVL1 isoform 2 (UniProt Q15717)
Sequence of UniProt Q15717 (Q15717 whole entry, looked up): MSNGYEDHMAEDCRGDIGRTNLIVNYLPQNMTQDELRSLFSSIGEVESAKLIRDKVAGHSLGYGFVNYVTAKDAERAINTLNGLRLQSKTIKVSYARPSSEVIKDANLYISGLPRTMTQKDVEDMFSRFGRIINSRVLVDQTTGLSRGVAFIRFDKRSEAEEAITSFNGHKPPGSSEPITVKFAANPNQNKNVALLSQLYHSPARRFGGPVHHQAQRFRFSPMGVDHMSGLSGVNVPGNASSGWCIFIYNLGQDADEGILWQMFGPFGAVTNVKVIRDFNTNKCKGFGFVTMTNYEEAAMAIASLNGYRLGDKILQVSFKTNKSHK
log2 fold change [1]: 0.042
log2 fold change [2]: -0.034
log2 fold change [3]: -0.016
log2 fold change [4]: 0.039
log2 fold change [5]: -0.009
log2 fold change [6]: -0.02
log2 fold change [7]: -0.026
log2 fold change [8]: -0.042
log2 fold change [9]: 0.028
log2 fold change [10]: 0.007
log2 fold change [11]: 0.035
log2 fold change [12]: 0.024
log2 fold change [13]: -0.013
log2 fold change [14]: -0.03
log2 fold change [15]: -0.029
log2 fold change [16]: 0.035
log2 fold change [17]: 0.013
log2 fold change [18]: -0.083
log2 fold change [19]: -0.001
log2 fold change [20]: 0.024

ECH1 (UniProt Q13011)
Sequence of UniProt Q13011 (Q13011 whole entry, looked up): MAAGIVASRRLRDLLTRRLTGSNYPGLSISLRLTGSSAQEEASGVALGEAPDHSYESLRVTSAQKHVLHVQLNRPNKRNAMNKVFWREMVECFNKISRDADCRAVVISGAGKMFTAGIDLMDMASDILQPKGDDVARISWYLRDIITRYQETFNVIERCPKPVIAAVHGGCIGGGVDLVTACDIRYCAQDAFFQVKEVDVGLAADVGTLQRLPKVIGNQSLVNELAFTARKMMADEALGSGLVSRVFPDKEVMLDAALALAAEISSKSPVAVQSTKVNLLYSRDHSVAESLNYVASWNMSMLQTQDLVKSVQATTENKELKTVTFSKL
log2 fold change [1]: -0.035
log2 fold change [2]: -0.02
log2 fold change [3]: 0.064
log2 fold change [4]: -0.036
log2 fold change [5]: -0.033
log2 fold change [6]: 0.04
log2 fold change [7]: -0.02
log2 fold change [8]: -0.017
log2 fold change [9]: -0.018
log2 fold change [10]: 0.013
log2 fold change [11]: -0.003
log2 fold change [12]: -0.025
log2 fold change [13]: -0.008
log2 fold change [14]: -0.019
log2 fold change [15]: 0.041
log2 fold change [16]: -0.007
log2 fold change [17]: -0.07
log2 fold change [18]: 0.348 (active)
log2 fold change [19]: -0.047
log2 fold change [20]: 0.608 (active)
